# TRHR agonist – TRH receptor (human) agonism; P34981; 360,000 tested, 0.18% active; TRHR cells, calcium flux fluo-8, FDSS agonist mode; activation, % at 2 µM; note: 0% is about no effect
#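 TRHR-expressing cells loaded with fluo-8 calcium dye; 23 nL library compound pin-transferred, kinetic FDSS fluorescence (Ex 480/Em 530) recorded about 180 s for agonist-induced calcium release, before a 10 nM TRH EC20 addition for potentiator mode.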
# D1 antagonist – antagonists of human D1 dopamine receptor; P21728; HEK293 TREx D1 cells, calcium flux, dopamine EC80; stronger effect = lower value; 360,000 tested, 3.2% active; AID 504652; activity change, negative = inhibition, % at 10 µM; in the data active = activity change below about -30%; note: % is set by controls: 0 for no effect and ±100 for the full control effect
# Target sequence (P21728 whole entry, looked up): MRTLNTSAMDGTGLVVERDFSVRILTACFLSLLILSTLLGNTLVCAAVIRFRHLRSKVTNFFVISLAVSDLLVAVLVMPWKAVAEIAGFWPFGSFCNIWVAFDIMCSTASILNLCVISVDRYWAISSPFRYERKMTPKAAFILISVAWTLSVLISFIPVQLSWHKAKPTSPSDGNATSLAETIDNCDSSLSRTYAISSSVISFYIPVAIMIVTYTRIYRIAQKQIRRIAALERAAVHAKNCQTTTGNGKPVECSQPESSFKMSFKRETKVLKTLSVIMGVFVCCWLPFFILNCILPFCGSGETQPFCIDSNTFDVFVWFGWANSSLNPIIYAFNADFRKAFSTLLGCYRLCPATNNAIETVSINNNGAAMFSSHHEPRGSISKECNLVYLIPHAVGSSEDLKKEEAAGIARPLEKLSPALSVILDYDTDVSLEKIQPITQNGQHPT
#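 Allosteric or orthosteric antagonism assessed as attenuation of the calcium response to EC80 dopamine, added 180 s after compound, in induced HEK293 Trex D1 cells loaded with no-wash calcium dye.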
# D1 ag – activates the human D1 dopamine receptor; HEK293 T-REx D1 cells, calcium flux, agonist mode; 360,000 tested, 1% active; activation, % at 2 µM; note: 0% is about no effect
#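 Agonism was scored from calcium flux recorded over 180 s (1 read/s) after pintool compound addition, following a 10-cycle baseline. Cells were inducible force-coupled HEK293 TREx D1, plated overnight at 30 C and loaded with no-wash calcium dye.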
# TRHR PAM – allosteric enhancers of human TRH receptor. P34981. TRHR cells, fluo-8 calcium fluorescence, EC20 TRH enhancement. enhancement, % at 2 µM. 360,000 tested, 0.66% active. AID 493056; in the data active = enhancement above about 30%; note: 0% is about no effect
#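 TRHR-expressing cells loaded with fluo-8 calcium dye were read kinetically (ex 480/em 530) during compound addition, then stimulated with an EC20 of TRH (10 nM final). Enhancement of the Gq-mediated intracellular calcium response was scored.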
# D1 potentiator – enhances dopamine response at the human D1 receptor | HEK293 TREx D1 cells, calcium flux, dopamine EC20 potentiation | 360,000 tested, 0.036% active | P21728 | potentiation, % at 10 µM; in the data active = potentiation above about 30%; note: 0% is about no effect
# GRP78 ERSR act – inducers of ER stress response in human glioma cells; U87-MG GRP78 promoter luciferase reporter, 16 h; Potency, µM, for the others: top-dose activation, actives largely listed as activators; 420,000 tested, 0.02% active; active = well fitted activation curve with a large enough effect; inconclusive = small, poorly fitted or top-dose-only effect; inactive = no such curve, though single readings can be large or run the other way; note: potency is the fitted concentration of half-maximal effect; series mostly up to about 76 µM; % of control where 0% means no effect; nearly all actives have a fitted effect of over 35% in size
#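 Stably transfected U87-MG human glioma cells carrying a GRP78-based luminescent sensor were seeded at 1000 cells/well, pin-dosed with compounds and incubated 16 h. Luciferase reagent was then added, and end-point luminescence was read after 10 min at room temperature.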
# * marks the source's active call; other numbers are inactive results; ? = inconclusive; . = not tested or not shown; ! = a repeat was not active. Sampled rows, rich in hits. Any-hit rate of the full collection: about 4%. Cut-off read from the data, not from the text of the source, unless noted: active = activation above about 30%; inactive = the rest.
SMILES,TRHR agonist,D1 antagonist,D1 ag,TRHR PAM,D1 potentiator,GRP78 ERSR act
CC(=O)c1ccc(NC(=O)C2=CC(c3ccc4c(c3)OCO4)=NS(=O)(=O)N2C)cc1,1,-15,33*!,-7,1,-2%
Cc1ccc(NC(=O)CN(C)CC(=O)N(C)Cc2ccccc2)cc1,0,-14,1,-3,-5,-2%
COc1ccc(CCNC(=O)c2cc3c(s2)-c2ccccc2OC3)cc1OC,0,-8,1,0,-3,-4%
CN(C)c1ncc2nc(-c3cccs3)c(=O)n(-c3ccccc3)c2n1,.,.,.,.,.,-2%
O=C(N/N=C/c1c(O)n(-c2ccc(Cl)cn2)c(=O)c2ccccc12)C1CC1,2,4,1,5,2,-3%
CSc1ncccc1C(=O)NCC1Cc2cc(-c3cnccn3)cc(Cl)c2O1 (configuration not stated),.,.,.,.,.,4%
CC(C)Oc1ccc(C(=O)OC(C)C(=O)NC2CCCCC2C)cc1 (configuration not stated),-1,-48*,10,5,-7,-3%
CC1CCCN(CCCNS(=O)(=O)c2ccc3c(c2)CCN3C(=O)C2CC2)C1 (configuration not stated),0,-3,1,-3,1,-5%
CCc1ccc(S(=O)(=O)c2nnn(-c3cccc(C)c3)c2N)cc1,6,-30*,64*,-1,1,-1%
Cc1sc2ncn(CC(=O)NCC(=O)N(C)C3CCCCC3)c(=O)c2c1C,0,-34*,0,-3,-3,-2%
Cc1[nH]c2ccccc2c1/C=C(\C#N)C(=O)NCc1ccccc1,1,-5,6,-2,-6,1%
Cc1ccc(NC(=O)NC(=O)CN2C(=O)NC3(CCCCCCC3)C2=O)c(C)c1,0,-12,0,-3,0,-2%
CSc1nccc(-c2cc(Cl)c3c(c2)CC(CNC(=O)c2nonc2C)O3)n1 (configuration not stated),.,.,.,.,.,-3%
COC(CNC(=O)c1ccc(N2CCc3ccccc32)c([N+](=O)[O-])c1)OC,1,-31*,10,-3,-5,-3%
Nc1nc2ccccc2cc1-c1cccs1,-1,-60*,14,0,-25,8%
O=S(=O)(c1ccc2c(c1)CCCC2)N1CCN(c2nc(-c3ccccc3)nc3ccccc23)CC1,.,.,.,.,.,-2%
COc1ccc(F)cc1S(=O)(=O)Nc1cc2c3c(c1)CC(=O)N3CCC2,0,-17,2,7,-6,1%
CCN(Cc1ccccc1)S(=O)(=O)c1ccc2c(c1)NC(=O)CS2,0,-36*,8,-4,-6,-6%
CCOCc1c(C(=O)Nc2ccc3nc(N4CCOCC4)sc3c2)oc2ccccc12,0,-32*,0,-2,-8,-6%
NC(=O)c1cc(S(=O)(=O)Nc2cccc(F)c2)co1,0,-46*,1,3,3,-1%
CC(C)(C)CN1C(N)=NC[C@@H]1Cc1ccc(O)cc1,-1,-45*,2,-5,0,1%
N#Cc1ccccc1S(=O)(=O)N1CCN(S(=O)(=O)c2ccc3c(c2)OCCO3)CC1,1,-37*,8,-1,1,.
Cc1nn(Cc2ccccc2)c(C)c1CCC(=O)O,0,-83*,0,1,-6,-3%
Cc1ccc(N(C(C)C(=O)N2CCN(Cc3ccccc3)CC2)S(C)(=O)=O)cc1 (configuration not stated),-4,8,13,37*,-1,-6%
COc1ccc(-c2ccc(C(=O)N3CCc4c(cnc(C)c4CNS(=O)(=O)N(C)C)C3)o2)cc1,.,.,.,.,.,3%
SMILES,TRHR agonist,D1 antagonist,D1 ag,TRHR PAM,D1 potentiator,GRP78 ERSR act
C[C@H](NC(=O)c1nc[nH]c1C(=O)N[C@H](C)c1ccccc1)C(=O)OCc1ccccc1,0,-33*,18,5,-8,-12%
COc1ccc(N2CCN(C(c3cc(OC)ccc3OC)c3nnnn3Cc3ccco3)CC2)cc1 (configuration not stated),-1,1,2,39*,-1,-6%
Cc1ccc(-n2ccnc(NCc3ccccc3)c2=O)cc1C,0,-35*,1,9,-2,5%
Cc1cc(C)cc(C(=O)N(C)C2CCCN(Cc3ccccc3F)C2)c1 (configuration not stated),0,5,1,6,-5,0%
CC1=C(C(N)=O)C(c2ccccc2[N+](=O)[O-])n2ncnc2N1 (configuration not stated),2,3,1,-6,0,-1%
O=C1Nc2ccc(Br)cc2C12NNc1ccccc1O2 (configuration not stated),7,-14,33*,-2,-5,-11%
Cc1cc(C(=O)N2CC=C(c3ccccc3)CC2)c2ccccc2n1,0,-41*,2,0,-3,-3%
CCn1c(Cc2ccc(OC)cc2)nnc1SCC(=O)Nc1nc2ccccc2s1,0,-31*,4,-7,-8,-3%
COc1ccc(NCc2cc3cc4c(cc3n(CC(=O)Nc3ccccc3)c2=O)OCO4)cc1,-1,-1,134*,2,4,-2%
CC(C)OC(=O)Nc1ccc(-c2ccc(NC(=O)OC(C)C)cc2Cl)c(Cl)c1,1,6,2,19,-3,-8%
Cc1cc(Cl)ccc1NC(=O)CCCn1nc(C)c2c(C)n(-c3ccccc3)nc2c1=O,-1,-32*,-2,-6,2,-3%
Cc1ccccc1-c1noc(-c2ccc(NC3CCCC3)c([N+](=O)[O-])c2)n1,0,3,1,-2,-3,-5%
O=C(O)CCCCCN1C(=O)/C(=C\c2ccc(-c3ccc(Cl)cc3)o2)SC1=S,3,2,7,24,-6,-1%
Cn1cccc1/C=C1\Cc2ccccc2C1=O,5,7,4,-5,1,-4%
CC(C)NC(=O)c1cn([C@H]2CC[C@@H](NC(=O)/C=C/c3cccs3)CC2)nn1,.,.,.,.,.,-2%
CC(C)(C)n1ncc2c(=O)n(Cc3ccc(Cl)cc3F)cnc21,.,.,.,.,.,-2%
C/C(=N\NC(=O)c1ccco1)c1ccc(C(=O)O)s1,0,7,5,-2,3,5%
COc1ccc(-c2cn3nc(N4CCCC(C(=O)Nc5cccc(OC)c5)C4)sc3n2)cc1 (configuration not stated),0,-3,2,-3,-6,3%
Oc1ccc(COC2CCCC2)c2cccnc12,0,-20,2,6,2,.
